# Shown are actives, neighbours in structure and some others; about 11% of the full set was active somewhere.
# Autophagy HCS: modulators of autophagy. calls only at 10 µM (by protocol). 190,000 tested, 0.98% active. MEF GFP-LC3 puncta imaging; test concentration mostly 10 µM. AID 463193;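 active = percentage of spot-positive cells more than 3 SD above its plate mean, without a fluorescence outlier flag or 80% toxicity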;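 note: spot-positive cell cutoff set from DMSO-treated cells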
# Ins promoter up: MIN6 insulin promoter up-regulation. MIN6 insulin promoter-GFP reporter, high-content imaging; active compounds read high. 190,000 tested, 0.3% active. z-score at 5 µM. AID 1625;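 active = z-score above 3 at 5 µM with at least 500 cells counted in the well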
# WT yeast gro inh: growth inhibition of WT yeast, mitochondrial fusion screen; inhibition, % at 10 µM; AID 1362; 190,000 tested, 2.1% active; mitochondrial fusion phenotypic screen, WT strain; in the data active = inhibition above about 58%; tested in S. cerevisiae
# Insulin prom inh: TRM-6 insulin promoter activity inhibition. 130,000 tested, 0.9% active. AID 1273. inhibition, % at 2 µM. TRM-6 cells (human fetal islet line), insulin promoter-eGFP reporter, imaging; reporter expression induced with tamoxifen;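 active = inhibition above the mean plus 3 SD, with well images judged a real hit on visual review, cut at about 60% in these data, passing the limit was not always enough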
# L major viab: reduces viability of Leishmania major promastigotes; inhibition, % at 10 µM; 200,000 tested, 9% active; resazurin fluorescence viability; in the data active = inhibition above about 50%;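 note: promastigotes grown with compound for 44 hours at 28 °C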
# Numbers without * were called inactive; i = inactive; . = no result shown; + = active, no number.
SMILES,Autophagy HCS,Ins promoter up,WT yeast gro inh,Insulin prom inh,L major viab
O=C(Nc1ccccc1)NC1(C(=O)NCc2ccc3c(c2)OCO3)CCCCC1,i,-0.81,4,.,58*
O=C(COC(=O)/C=C/c1ccco1)Nc1cccc([N+](=O)[O-])c1,i,0.67,9,9,-4
COc1ccccc1NS(=O)(=O)c1cc(NC(=O)CC(C)(C)C)ccc1N1CCOCC1,i,-0.49,9,67,98*
CCOC(=O)n1c(=O)[nH]c2ccc(Br)cc21,i,-0.45,-3,27,-3
COc1ccc(OC)c(C2C=C(C34CC5CC(CC(C5)C3)C4)NC(=S)N2)c1 (stereo not drawn),i,-0.41,76*,37,99*
CC(C)CC(=O)N1CCN(CC2CC=CCC2)CC1 (stereo not drawn),i,.,-9,72,27
Cc1c(NC(=S)NC(=O)c2cc3ccccc3o2)c(=O)n(-c2ccccc2)n1C,i,0.7,-7,-37,53*
COc1ccc(CNC(=O)CN(CCC(C)C)S(=O)(=O)c2ccc3c(c2)OCCO3)cc1,i,.,5,36,80*
CCOc1ccc(NC(=O)C2CCC(CNc3c(N4CCC(C)CC4)c(=O)c3=O)CC2)cc1 (stereo not drawn),.,-0.04,.,.,.
O=C(Cc1ccccc1)Nc1ccc(SC(F)F)cc1,i,0.52,-6,.,4
COc1ccccc1-n1c(SCC(=O)Nc2cccc(S(N)(=O)=O)c2)nc2ccccc2c1=O,i,-0.15,6,.,-2
CN1CCN(C(=O)C2CCC(CNS(=O)(=O)c3cccc4cccnc34)CC2)CC1 (stereo not drawn),i,-0.48,-6,.,-1
CC1CCCN(S(=O)(=O)c2ccc(C(=O)Nc3nnc(-c4ccccc4Cl)o3)cc2)C1 (stereo not drawn),i,-0.67,-5,-54,100*
N#Cc1c(C(F)(F)F)cc(-c2cccc(Cl)c2)[nH]c1=O,i,0.69,-20,.,-11
CC(NCc1ccc(N(C)C)cc1)C1CC2CCC1C2 (stereo not drawn),i,-0.38,4,-69,98*
COc1ccc(C(=O)C[n+]2ccc3c(c2)nc(-c2ccccc2)n3C)cc1,i,.,18,38,68*
CCOc1cccc(CN2CCCC(CCC(=O)NCc3ccccc3F)C2)c1O (stereo not drawn),i,-0.52,6,.,56*
COc1ccc(S(=O)(=O)N2CCOCC2)cc1NC(=O)CSc1nnc2c(n1)[nH]c1ccccc12,.,-0.94,.,.,.
Cc1cc(C)c(S(=O)(=O)n2c([N+](=O)[O-])cnc2C)c(C)c1,i,1.4,-8,42,-3
Cc1ccc(NC(=O)Cc2c[nH]c3ccccc23)cc1S(=O)(=O)N1CCCCCC1,i,-0.36,-3,8,92*
C/C(=C\c1ccccc1)C(=O)NCc1ccco1,i,0.05,-20,.,-2
COc1ccc(C2CC(c3ccc(Br)cc3)=NN2C(=S)Nc2ccccc2)cc1 (stereo not drawn),i,-1.9,35,.,79*
Cc1ccc(S(=O)(=O)c2c(C)cc(C)nc2Cl)c(C)c1,i,0.18,5,37,101*
Cc1ccc(S(=O)(=O)N(Cc2ccc(F)cc2)Cc2ccco2)cc1,i,-2.9,-8,54,28
Cc1ccc(NCc2cccnc2)c(Br)c1,i,0.37,15,67*,-3
SMILES,Autophagy HCS,Ins promoter up,WT yeast gro inh,Insulin prom inh,L major viab
CCS(=O)(=O)N1CCN(c2ccc([N+](=O)[O-])c(NCc3cccnc3)c2)CC1,i,-1.5,-9,.,3
CCc1cc(=O)oc2cc(OCC(=O)N3CCc4ccccc43)ccc12,.,0.46,.,.,.
COc1cc(NC(=S)NCCc2ccc(S(N)(=O)=O)cc2)c(OC)cc1Cl,i,0.31,-10,-12,22
CCOC(=O)/C(N=Nc1sc(C(=O)OC)c(C)c1C(=O)OCC)=C(\O)CCl,i,0.44,-1,.,-9
O=S(=O)(c1ccc(F)cc1)N1CCN(Cc2ccccn2)CC1,i,0.05,-11,.,-4
COc1cc(C(=O)O/N=C(\N)c2ccc([N+](=O)[O-])cc2)cc(OC)c1OC,i,0.38,9,-21,56*
CC(C)(C)c1cc(C(=O)C[n+]2ccc(C(=O)NCCCO)cc2)cc(C(C)(C)C)c1O,.,-0.49,.,.,.
Cc1cn2nc(N)c3ccccc3c2n1,i,0.59,21,.,-3
O=C(CSc1nc2c(sc3ccccc32)c(=O)n1CCCN1CCOCC1)NCC1CCCO1 (stereo not drawn),i,.,3,.,2
C(=N\Nc1nc(N2CCCC2)nc(N2CCCC2)n1)/c1ccccc1OCc1ccccc1,i,1.7,5,22,4
c1ccc(CN2CCN(Cc3nnc(-c4ccccc4)o3)CC2)cc1,i,-0.03,-7,.,80*
CNS(=O)(=O)c1cccc2cccnc12,i,0.67,7,-393,-3
COc1cc2c(cc1OC)C(c1ccccc1)CC2=O (stereo not drawn),.,-0.29,.,.,.
C=C1/C(=C\C=C2/CCC[C@]3(C)[C@@H]([C@H](C)CCCC(C)(C)O)CC[C@@H]23)C[C@@H](O)C[C@@H]1O,.,-0.18,94*,.,.
CC1(C)CC(O)(CCNCc2ccc3c(c2)OCO3)CCO1 (stereo not drawn),i,-0.21,-13,-16,83*
COc1ccc(-c2[nH]ncc2CN(C)CCN2CCOCC2)cc1F,i,-0.24,14,.,5
O=[N+]([O-])c1ccccc1/C=C/C=N/Nc1ccc(S(=O)(=O)Nc2ccc(Cl)cc2)cc1[N+](=O)[O-],i,-1.3,3,.,67*
CC1CCN(CCC(=O)Nc2ccc3c(c2)CCC3)CC1,i,.,15,31,84*
COCCN=c1scc(-c2cc(OC)ccc2OC)n1/N=C/c1c[nH]c2ccccc12,i,.,58*,0,41
COc1ccc(/C=N\NC(=S)SCN2C(=O)C3CCC(C)(C2=O)C3(C)C)cc1 (stereo not drawn),i,.,51,-17,5
COc1ccc(CNCCc2ccccc2)cc1OCC(N)=O,i,-0.26,52,-23,-4
Cc1nc(SCC(=O)Nc2cccnc2Cl)nc(C)c1C,i,0.9,-15,.,-3
O=C(c1cc2sccc2n1Cc1ccccc1)N1CCCc2ccccc21,i,1,13,-79,63*
COc1ccc(N2CCN(C(=S)NC(=O)c3cccs3)CC2)c([N+](=O)[O-])c1,i,-0.84,61*,.,3
COc1ccc(CNC(=O)Nc2cccc(C(F)(F)F)c2)cc1OC,i,1.1,-10,.,6
O=C(NNC(=O)c1ccccc1C(=O)O)c1ccc(O)cc1,i,-2,7,35,4
COC(=O)C(C(=O)OC)C(C[N+](=O)[O-])c1ccc(OC)c(OC)c1 (stereo not drawn),i,-0.01,-7,8,100*
CCN(CC)C(=O)c1cc(C(C)(C)C)c(O)c(C(C)(C)C)c1,i,0.3,6,37,22
Cn1c(=O)c2c(nc(CN3CCN(Cc4ccccc4)CC3)n2Cc2cccc(Cl)c2)n(C)c1=O,i,-1,8,.,20
